Reference: PubChem BioAssay (Tox21)
“And” between values parts separate entries of the source, which are not always exact repeats. Identical values can stand only once. Records with an inconclusive call do not appear. A call without a number means that no potency is given here. A structure can be active in one record and inactive in another. The source made the active and inactive calls. Calls come from the whole dose curve.

The compounds below were run against Beta-2 adrenergic receptor (Homo sapiens) (UniProt P07550) (assay: Adrenergic beta2 receptor (ADRB2) small molecule antagonists, cell-based qHTS assay (AID 1963592; note: nearly all actives have a fitted effect of over 50% in size)). Details: CHO-ADRB2 cells, isoproterenol-stimulated cAMP HTRF ratio, 0.5 h; series mostly up to 92.4 µM; activity change, negative = inhibition: at the top concentration.
Source text: U.S. Tox21 Program National Center for Advancing Translational Sciences [NCATS] Division of Preclinical Innovation [DPI] U.S. Environmental Protection Agency [EPA] National Institutes of Environmental Health Sciences [NIEHS] National Toxicology Program [NTP] U.S. Food and Drug Administration [FDA] Tox21 Assay Overview: Beta adrenergic receptors (Beta-ARs) belong to the G-protein coupled receptor (GPCR) superfamily, includes three subtypes - beta1, beta2, and beta3. Beta1-AR is the predominant receptor subtype expressed in the heart, and beta2-AR is expressed in the kidney, lung, blood vessel and in the heart, and beta3 is found in the adipocytes. Beta1 and 2 ARs couple to Gs protein and elevate cyclic adenosine mono phosphate (cAMP), which activates protein kinase A and leads to the downstream signaling responsible for the physiological actions. Beta-AR agonists or antagonists are the most prescribed therapeutic agents for heart failure and asthma, and these were one of the first target receptors for the rational drug design. Tox21 10K compound library was screened using the cAMP-Gs dynamic assay (Cisbio Bioassays, Shelton, CT) to identify agonists/antagonists of the Gs-coupled human adrenergic, beta2 receptor (ADRB2) in the CHO-ADRB2 cell line (Codex BioSolutions, Inc. Gaithersburg, MD), which stably over-expresses ADRB2. The principle of cAMP-Gs dynamic assay is based on HTRF technology, which facilitates the fluorescence resonance energy transfer (FRET) between donor Europium cryptate and acceptor d2-labeled cAMP. The cAMP generated within cells competes with the red acceptor, d2-labled cAMP, for binding to the monoclonal anti-cAMP-cryptate (Europium donor). An increase in intracellular cAMP leads to the disruption of FRET signal, and the signal is inversely proportional to the cAMP concentration. Propranolol HCl (Sigma-Aldrich, St. Louis, MO) was used as a positive control in the screening.
Tox21 Assay Protocol Summary: CHO-ADRB2 cells were dispensed at 1,000/well in 4uL assay medium into white/solid 1536-well plates (Greiner Bio-One North America Inc., Monroe, NC) using a Multidrop Combi dispenser (ThermoFisher Scientific, Waltham, MA). The assay plates were incubated at 37C and 5% CO2 for an overnight (18-20hr). Then positive control and test compounds dissolved in DMSO were transferred to the assay plates at 23nL using a Pintool station (Wako, San Diego, CA). Following the compound and positive control transfer, 1uL agonist-stimulation mix containing 1nM Isoproterenol HCl, 100uM IBMX and 25uM Ro-20-1724 was added to each well of the assay plates using BioRAPTR Flying Reagent Dispenser (FRD, Beckman Coulter, Brea, CA). The assay plates were incubated at room temperature for 0.5hr. Then 2.5ul each d2-labled cAMP and anti-cAMP-cryptate solutions were added separately to each well of the assay plates using an FRD and the assay plates were incubated at room temperature for 1hr. The fluorescence signal was measured at two different wavelengths (665nm and 615nm) using an Envision plate reader (Perkin Elmer, Shelton, CT). Data were expressed as the ratio of 665 nm/615 nm.
Potency is the fitted concentration of half-maximal effect.

Chain of Beta-2 adrenergic receptor (Homo sapiens) (P07550 whole entry, looked up): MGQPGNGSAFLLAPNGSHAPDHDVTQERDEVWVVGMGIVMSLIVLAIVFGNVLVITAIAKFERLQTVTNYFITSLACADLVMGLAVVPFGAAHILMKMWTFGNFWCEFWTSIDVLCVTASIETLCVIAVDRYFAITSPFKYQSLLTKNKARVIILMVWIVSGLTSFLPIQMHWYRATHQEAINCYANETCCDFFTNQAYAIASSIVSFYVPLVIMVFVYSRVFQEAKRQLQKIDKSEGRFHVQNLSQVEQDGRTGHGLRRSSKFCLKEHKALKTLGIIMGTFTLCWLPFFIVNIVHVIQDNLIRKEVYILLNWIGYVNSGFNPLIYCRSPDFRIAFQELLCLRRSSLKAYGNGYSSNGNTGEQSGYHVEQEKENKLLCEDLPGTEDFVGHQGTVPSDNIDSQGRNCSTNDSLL

Compound | Potency | activity change, negative = inhibition
CC(=O)Oc1ccccc1C(=O)O | inactive | 
Oc1c(Cl)cc(Cl)c(Cl)c1Cl | inactive | 
COC(=O)c1cccc(C(=O)OC)c1 | inactive and 15.4 µM (active) | 
CCOC(=O)c1ccc(O)cc1 | inactive | 
CCCN(CCC)S(=O)(=O)c1ccc(C(=O)O)cc1 | inactive | 
Cc1ncc([N+](=O)[O-])n1C | inactive | 
CCCCC1C(=O)N(c2ccccc2)N(c2ccccc2)C1=O | inactive | 
CCCC(CCC)C(=O)O | inactive | 
CC(=O)Nc1ccc2c(c1)Cc1cc(NC(C)=O)ccc1-2 | inactive | 
S=c1nc[nH]c2nc[nH]c12 |  | 3.58% [at 42.5 µM] (inactive)
CC(=O)C1=C(C)[C@@H]2C[C@@]3(C1)[C@H](C)CC[C@H]3C2(C)C | inactive | 
c1ccc2cc(Nc3ccc(Nc4ccc5ccccc5c4)cc3)ccc2c1 |  | 7.33% (inactive)
CC1=C(C)S(=O)(=O)CCS1(=O)=O | inactive and 13.7 µM (active) | 
CCCCCCCCCCCCCC[N+](C)(C)C | inactive | 
CCCc1cc(=O)[nH]c(=S)[nH]1 | inactive | 
CCn1cc(C(=O)O)c(=O)c2ccc(C)nc21 | inactive | 
O=S1(=O)CCCO1 |  | -9.67% (inactive)
Cc1cn([C@H]2C=C[C@@H](CO)O2)c(=O)[nH]c1=O | inactive | 
CCCCCCOCCO | inactive | 
Cc1ncc(CO)c(CO)c1O | inactive | 

Compound | Potency | activity change, negative = inhibition
CC(=O)CC/C=C(\C)CCC=C(C)C | inactive | 
O=c1cc[nH]c(=O)[nH]1 | inactive | 
CN/C(=C\[N+](=O)[O-])NCCSCc1csc(CN(C)C)n1 | inactive | 
CN(C)C | inactive | 
CCc1cc(C(N)=S)ccn1 | inactive | 
CCc1ccc(CCOc2ccc(CC3SC(=O)NC3=O)cc2)nc1 (stereo not given) | inactive | 
Cc1ccc(C(C)C)c(O)c1 | inactive | 
CCCCCCCCC | inactive | 
c1ccc2c(c1)Cc1ccccc1-2 | inactive | 
O=C1O[C@H]([C@@H](O)CO)C(O)=C1O | inactive | 
C=C(C)C(=O)OCCC[Si](OC)(OC)OC | inactive | 
CC(=O)Oc1c(C)c(C)c2c(c1C)CC[C@@](C)(CCC[C@H](C)CCC[C@H](C)CCCC(C)C)O2 | inactive | 
C[C@]12CCC(=O)C=C1CC[C@@H]1[C@@H]2C(=O)C[C@@]2(C)[C@H]1CC[C@]2(O)C(=O)CO | inactive | 
Cc1ccc(S(=O)(=O)N=C=O)cc1 | inactive | 
O=C(O)c1ccc2c(c1)C(=O)OC2=O | inactive | 
Cc1ccc(O)cc1 | inactive | 
c1ccc2[nH]cnc2c1 | inactive | 
O=C(O)CC(C(=O)O)C(CC(=O)O)C(=O)O (stereo not given) | inactive | 
O=C(CC(C(=O)OC1CCCCC1)S(=O)(=O)O)OC1CCCCC1 (stereo not given) | inactive | 
CCCOC(=O)c1cc(O)c(O)c(O)c1 |  | -18.6% (inactive)
